# This excerpt belongs to a sample that is enriched for hits.
# Pf Dd2 inh = inhibitors of Plasmodium falciparum Dd2 growth; P. falciparum Dd2 growth, SYBR Green, 72 h; Potency, µM (series often up to 28.9 µM), actives largely listed as inhibitors; 120,000 compounds, 4.3% hits; AID 1347417; active = well fitted inhibition curve with a large enough effect; also: nearly all actives have a fitted effect of over 65% in size
#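 Readout: SYBR Green fluorescence, 485 nm excitation, 535 nm emission, after ~16 h lysis at 37C. Before that, Dd2-infected red cells (2.5% hematocrit) grew 72 h with compound, 29 uM top final concentration.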
# Numbers stand for hits; – = inactive; [ ] = another dose, or the depositor's remark.
SMILES,Pf Dd2 inh
COc1cccc(Nc2cc3c(cn2)NCCN(Cc2ccccc2)C3)c1,–
COc1ccc(CCNc2ncnc3c2CN(c2ccccc2F)C(=O)CN3C)cc1,–
Cc1noc(-c2cn(C3CCN(C(=O)c4cc(F)ccc4Cl)C3)nn2)n1 (stereo unspecified),–
CC(C)c1ccc(NC(=O)N2CCN(c3ccc(Cl)c(Cl)c3)CC2)cc1,–
CNC(=O)N1CCCCCCn2c(nnc2-c2ccc(F)cc2)CC1,–
CCOC(=O)c1c(C)oc2nc(C)nc(NCCc3ccc(OCC)cc3)c12,–[5.79 µM]
Cc1cnc(CC2CCN(S(=O)(=O)c3ccccc3)C2)n1C(C)C (stereo unspecified),3.2µM
CCOc1ccc(NC(=O)c2cnc(Nc3ccccc3OC)c3ccccc23)cc1,–
CSc1ccc(CNC(=O)C2(c3ccc(NS(C)(=O)=O)cc3)CCCCC2)cc1,–
CC(=O)N1C[C@@H]2CCCN3CCC[C@@H]([C@H]23)[C@H]1CCCC(=O)NCCCc1ccccc1,–
O=S(=O)(NCC1Cn2cccc2CN1Cc1cccnc1)c1ccc(F)cc1 (stereo unspecified),–
O=C(NCc1ccco1)C1CC(c2ccccc2)CN(C(=O)c2ccoc2)C1 (stereo unspecified),–
COc1ccc(OC)c(CCNC(=O)c2cnn(-c3ccccc3Cl)c2C2CCN(C(=O)OC(C)(C)C)CC2)c1,7.9µM
O=C(c1ccccc1Cl)N1CCCC(c2nn(-c3cccc(Cl)c3)c(=O)[nH]2)C1 (stereo unspecified),–
O=C1NC2CCCCC2=C1CC(=O)N1CCc2ccccc21 (stereo unspecified),–
COc1cccc(N2C(=O)NC(=NC3CCCC3)C23CCCN(Cc2ccsc2)C3)c1 (stereo unspecified),8.9µM
COc1ccc(/C=C/C(=O)Nc2ccc(Cl)c(Cl)c2)cc1,–
c1ccc(CC2=NOC3(CCN(Cc4c[nH]c5ccccc45)CC3)C2)cc1,13µM
Cc1ccc(NC(=O)NCCc2ncc(C)n2C2CCC2)cc1C,–
O=C1NCCOCCN(C(=O)COCc2ccccc2)[C@H]2CCC[C@@H]12,–
CCc1ccccc1NC(=O)CSc1nc(-c2ccccc2OC)nc2c1Cc1c(CO)cnc(C)c1O2,–
COc1ccccc1N1CCN(S(=O)(=O)c2cc(-c3cc(C)no3)ccc2C)CC1,–
CCOC(=O)c1c(NC(=O)CS(=O)(=O)c2ccc(Cl)cc2)sc2c1CCCC2,–
Cc1ccc(C(=O)NC2CCN(c3cc(C(F)(F)F)nc(C)n3)CC2)cc1,–
Cc1ccc(-c2nc(CSc3nncn4c3cc3occc34)c(C)o2)cc1,–
SMILES,Pf Dd2 inh
O=C(Nc1ccc(Br)cc1)c1ccc(F)c(S(=O)(=O)NC2CCCCCC2)c1,1.3µM
CNC(=O)N1C[C@@H](CN(C)C)[C@H](NC(=O)c2ccccc2OC(F)(F)F)C1,–
CSc1ccc(C(=O)N2CCN(Cc3ccccc3)CC(O)C2)cc1 (stereo unspecified),–
CC(=O)N1CC2(Cc3ccccc31)CN(C(=O)c1ccc(C(F)(F)F)cc1)C2,–
CCc1ccc(C(=O)N2c3ccccc3CC2c2nc(C3CC3)no2)cc1 (stereo unspecified),–[5.79 µM]
Cc1ccc(C(=O)NC(C)c2nc(-c3ccccn3)no2)cc1N1CCNC1=O (stereo unspecified),–
COc1ccc(-c2noc([C@@H]3CCCN3C(=O)c3ccc(C)c(C)c3)n2)cc1OC,–
Cc1ccc(OCc2nc(C3CN(C(=O)C4CCCO4)C3)no2)cc1 (stereo unspecified),–
CC(C)(C)NC(=O)CCSc1nc(-c2ccc3c(c2)OCO3)cc(C(F)(F)F)n1,–
Cc1n[nH]c(C)c1CCC(=O)NCC1CCN(c2cc(-c3ccc(F)cc3)[nH]n2)CC1,–
Cc1cccc2c1nc1n2[C@@H](CNC(=O)c2ccncc2)COC1,–
CCN1C(=O)c2ccccc2Sc2ccc(NC(=O)Nc3ccccc3OC)cc21,–
Cc1ccc(NC(=O)c2cnn3c2NC(c2ccccc2)=CC3c2ccccc2)cc1 (stereo unspecified),–
COCCNC(=O)c1cnn(-c2ccc(C)cc2C)c1C1CCN(C(=O)OC(C)(C)C)CC1,–
CC(=O)Nc1ccc(S(=O)(=O)N2CCC(CCC(=O)Nc3cccc(C)c3)CC2)cc1,–
CS(=O)(=O)N1CCC(OC2CCN(C(=O)Cc3c[nH]c4ccccc34)CC2)CC1,–
Cc1cc(OCC(=O)c2ccc3c(c2)N(CCCC(=O)NCC2CC2)C(=O)CO3)ccc1Cl,–
O=c1n(-c2ccncc2)nc2n1CCN(Cc1ccc(C(F)(F)F)cc1)C2,7.9µM
O=C(CSc1nc2ccccc2n1Cc1ccccc1F)NCc1ccccc1,–
CCNC(=O)NC[C@@H]1C=C(C)[C@H](CC(=O)N2CCN(C(C)=O)CC2)C[C@H]1C(C)C,–
COC(=O)CNC(c1ccccc1)c1cc(Br)ccc1NC(=O)c1ccc(Cl)cc1 (stereo unspecified),–
C[C@]1(CO)[C@H]2Cc3sc(NC(=O)c4ccco4)nc3[C@@H](CC(=O)Nc3ccccc3)[C@]2(C)CC[C@H]1O,7.1µM
O=C(c1cccnc1)N1CC(COc2ccccc2)C2(C1)CN(c1ccccc1)C2 (stereo unspecified),–
Cc1noc2c(-c3cccnc3NCCN(C)C)cc(-c3ccccc3)nc12,–
CCc1ccc(NC(=O)Cn2ccn3nc4c(c3c2=O)CCCCC4)cc1,–
SMILES,Pf Dd2 inh
Cc1cc(C)c(S(=O)(=O)NCCn2c(C)cnc2C2CCC2)cc1C,3.55µM
Cc1ccccc1-c1cc(O)c2c(c1)CN(Cc1ccoc1)CCO2,11µM
COc1cc2cc(CN3CCC(N(C)C)C3)c(-c3cccc(Cl)c3)nc2cc1OC (stereo unspecified),7.94µM
CCCNC(=O)N(C1CCOCC1)C1CCN(C(=O)Nc2c(F)cccc2F)CC1,–
N#Cc1cccc(C(=O)NC2CCc3n[nH]c(=O)n3CC2)c1 (stereo unspecified),–
COCC(=O)N[C@@H]1CN(C(=O)c2ccoc2)CC[C@@H]1c1nc(C)no1,–[5.79 µM]
COc1ccc(-c2cc(N3CCCN(C(=O)c4ccc5ncccc5c4)CC3)n[nH]2)cc1,–
CC(C)OCc1cc(CN2CCN(c3cccc(C(F)(F)F)c3)CC2)c(O)c2ncccc12,1.4µM
O=C(CCn1ccc(=O)[nH]c1=O)N1CCc2nc(-c3ccccc3)[nH]c2C1,–
Cc1ccccc1S(=O)(=O)N1CCC(n2cnnc2C2CC2)CC1,–
CCOC(=O)CCNC(=O)N1CCC(C(=O)N2CCCCCCNC(=O)CC2)CC1,–
Cc1ccc2nc(-c3ccccc3O)c(Nc3ccccc3C)n2c1,1.41µM
COCc1nc(-c2ccc(OC3CCN(Cc4ccc(C(F)(F)F)cc4)C3)cc2)no1 (stereo unspecified),–[5.79 µM]
Cc1cc(OCC(=O)N(Cc2ccc(N(C)C)cc2)Cc2ccco2)cc(C)c1Cl,–
COc1cc2ncc(C(=O)c3ccc(C)cc3)c(N3CCCCC3)c2cc1OC,–
COc1ccccc1-c1nc2c(c(SCc3cccc(Cl)c3)n1)Cc1c(CO)cnc(C)c1O2,2.5µM
CCc1ccc(C(=O)N2CCC3(CC2)OCC(C(=O)N2CCCC2)N3C(=O)c2cccc(C)c2)cc1 (stereo unspecified),–
Cc1ncc2c(c1CNC(=O)c1ccccc1F)CCN(C(=O)Cc1ccc3c(c1)OCO3)C2,–
CCN(C(=O)c1cc2c(Cl)nc3ccccc3c2s1)c1cccc(Cl)c1,10µM
CCOc1ccccc1NC(=O)N1CCCC(c2noc(COc3ccccc3)n2)C1 (stereo unspecified),5.6µM
Cc1cc(NC(=O)c2cc(Cl)ccc2Cl)ccc1-c1cc2ccccc2oc1=O,11.2µM
CNC(=O)N1CCC(Cc2noc(C3CCOCC3)n2)C1 (stereo unspecified),–
CC(=O)c1cc(CC(=O)N2CCC3(CCCN(C(C)C)C3=O)C2)cs1 (stereo unspecified),–
CC(C)OCCCNc1ncnc2sc3c(c12)CCCC3,–
O=C(NC1CCCCC1)c1ccc2c(c1)N(Cc1cccc(F)c1)C(=O)c1ccccc1S2,–
COc1ccc(CN2CCC3(CN[S+](=O)([O-])c4ccccc4N3)C2)cc1 (stereo unspecified),–
COC(=O)c1ccc2c(c1)nc1n2[C@@H](CNC(=O)NC2CCCCC2)COC1,–
